Measurements as given in PubChem BioAssay (EPA / NIEHS).
Calls of active or inactive are those of the source. The calls were made as follows: active = hit-call score of the fitted dose curve at least 0.9, where 1 is the maximum; inactive = score below 0.9.

What was measured:
[1] = ATG_CRE_CIS: Attagene CIS-FACTORIAL HepG2 Assay for human cAMP Responsive Element (CRE) binding protein 3 (AID 2282926); conditions: HepG2 CRE cis-reporter, Attagene multiplexed mRNA; actives raise or lower the signal
In short: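 Induced reporter mRNA from a CRE cis element, measured in HepG2 among many multiplexed units at 24 h. Detection used RT-PCR plus capillary electrophoresis of fluorescent fragments; DMSO served as negative control.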

[2] = molecular target: CCAAT/enhancer-binding protein beta (Homo sapiens) (UniProt P17676); assay: ATG_C_EBP_CIS: Attagene CIS-FACTORIAL HepG2 Assay for human CCAAT/Enhancer Binding Protein (C/EBP) beta (AID 2282927); conditions: HepG2 Attagene cis-factorial transcription factor reporter; actives raise or lower the signal
Chain of CCAAT/enhancer-binding protein beta (Homo sapiens) (P17676 whole entry, looked up): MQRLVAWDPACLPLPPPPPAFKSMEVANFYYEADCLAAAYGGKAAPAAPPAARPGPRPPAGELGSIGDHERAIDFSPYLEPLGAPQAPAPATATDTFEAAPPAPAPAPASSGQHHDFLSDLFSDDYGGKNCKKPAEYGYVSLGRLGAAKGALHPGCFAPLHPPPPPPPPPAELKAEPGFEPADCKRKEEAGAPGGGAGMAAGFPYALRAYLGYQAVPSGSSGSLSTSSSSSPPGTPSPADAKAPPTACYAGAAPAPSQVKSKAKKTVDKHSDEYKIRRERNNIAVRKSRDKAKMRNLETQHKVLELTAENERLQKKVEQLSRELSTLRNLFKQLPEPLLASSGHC
In short: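 Changes in reporter mRNA, rather than exogenous chimeric receptor activity, reflect native C/EBP signalling in transfected HepG2 cells dosed for 24 h; transcripts are detected by RT-PCR and capillary electrophoresis.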

[3] = ATG_CMV_CIS: Attagene CIS-FACTORIAL HepG2 Assay for human CMV (Internal Marker) (AID 2282928); conditions: HepG2 CMV promoter reporter, transcription factor profiling; actives raise or lower the signal;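 also: endpoint acts as a background internal control marker rather than a target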
In short: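 24 h chemical treatment, HepG2 with transient multi-reporter transfection; RNA → oligo(dT) RT → PCR → 6-FAM extension → HpaI digest → CE fluorescence. Bidirectional fit, DMSO negative control.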

[4] = ATG_DR4_LXR_CIS: Attagene CIS-FACTORIAL HepG2 Assay for human Liver X Receptor (LXR), DR4 submotif (AID 2282929); conditions: HepG2 Attagene DR4 cis-reporter, mRNA transcription; actives raise or lower the signal
In short: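 HepG2, transient MRTU transfection, cis-element (DR4) promoter; 24 h compound exposure; total RNA → oligo(dT) RT → PCR → 6-FAM primer extension → HpaI cut → CE. Gain/loss vs DMSO, bidirectional fit.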

[5] = molecular target: Aryl hydrocarbon receptor (Homo sapiens) (UniProt P35869); assay: ATG_Ahr_CIS: Attagene CIS-FACTORIAL HepG2 Assay for human Aryl Hydrocarbon Receptor (Ahr) (AID 2282930); conditions: HepG2 AhR cis-factorial reporter transcription; actives raise or lower the signal
Chain of Aryl hydrocarbon receptor (Homo sapiens) (P35869 whole entry, looked up): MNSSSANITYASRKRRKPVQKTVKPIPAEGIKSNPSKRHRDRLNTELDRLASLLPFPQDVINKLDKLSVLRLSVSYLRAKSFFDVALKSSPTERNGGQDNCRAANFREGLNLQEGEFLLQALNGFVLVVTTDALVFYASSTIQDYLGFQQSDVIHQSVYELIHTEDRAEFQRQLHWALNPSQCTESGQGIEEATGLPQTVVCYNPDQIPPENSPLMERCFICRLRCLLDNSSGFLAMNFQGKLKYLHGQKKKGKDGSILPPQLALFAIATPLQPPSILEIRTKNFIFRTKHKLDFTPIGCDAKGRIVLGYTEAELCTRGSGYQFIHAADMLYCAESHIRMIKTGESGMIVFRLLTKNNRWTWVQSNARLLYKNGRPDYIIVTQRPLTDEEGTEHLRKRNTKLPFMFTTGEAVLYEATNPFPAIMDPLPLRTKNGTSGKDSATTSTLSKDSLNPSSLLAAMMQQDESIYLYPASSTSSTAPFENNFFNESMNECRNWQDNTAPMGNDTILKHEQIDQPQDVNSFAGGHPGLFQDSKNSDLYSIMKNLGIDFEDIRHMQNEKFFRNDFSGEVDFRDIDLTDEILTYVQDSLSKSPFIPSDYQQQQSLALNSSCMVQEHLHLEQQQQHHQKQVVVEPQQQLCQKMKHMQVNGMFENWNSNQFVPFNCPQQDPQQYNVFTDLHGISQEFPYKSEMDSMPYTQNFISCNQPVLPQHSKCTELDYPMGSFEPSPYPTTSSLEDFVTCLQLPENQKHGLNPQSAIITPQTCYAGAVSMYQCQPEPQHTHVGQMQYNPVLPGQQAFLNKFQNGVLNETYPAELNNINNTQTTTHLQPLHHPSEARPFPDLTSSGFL
In short: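 HepG2, transient MRTU (cis) transfection, 24 h exposure. RNA → cDNA → PCR → 6-FAM primer extension → HpaI 2 h 37 C → CE. Fit: bidirectional, DMSO baseline.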

[6] = ATG_AP_1_CIS: Attagene CIS-FACTORIAL HepG2 Assay for human Activator Protein 1 (AP-1) (AID 2282931); conditions: HepG2 Attagene cis-factorial AP-1 reporter mRNA; actives raise or lower the signal
In short: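 Transient MRTU transfection of HepG2 → 24 h chemical treatment → RNA isolation, RT-PCR, 6-FAM labelling, HpaI digest → capillary electrophoresis. Fit: bidirectional, DMSO negative control.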

[7] = ATG_AP_2_CIS: Attagene CIS-FACTORIAL HepG2 Assay for human Activator Protein 2 (AP-2) (AID 2282932); conditions: HepG2 AP-2 cis-reporter, Attagene transcription factor profiling; actives raise or lower the signal
In short: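 Transiently transfected HepG2 cells are exposed to chemical for 24 h. Reporter transcripts are then measured as fluorescence following RT-PCR and capillary separation, and gain- or loss-of-signal is fitted relative to DMSO.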

[8] = ATG_BRE_CIS: Attagene CIS-FACTORIAL HepG2 Assay for human Bone Morphogenetic Protein (BMP) Response Element (BRE) (AID 2282933); conditions: HepG2 BMP response element reporter, Attagene transcription factor profiling; actives raise or lower the signal
In short: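 Transient MRTU transfection of human HepG2 liver cells; 24 h compound treatment; total RNA isolated, reverse-transcribed, PCR-amplified, 6-FAM labelled, HpaI-cut, capillary electrophoresis. DMSO = negative control/baseline, bidirectional fit.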

[9] = molecular target: Transcription factor E2F1 (Homo sapiens) (UniProt Q01094); assay: ATG_E2F_CIS: Attagene CIS-FACTORIAL HepG2 Assay for human E2F Transcription Factor 1 (AID 2282935); conditions: HepG2 Attagene cis-reporter, E2F reporter RNA transcripts; actives raise or lower the signal
Chain of Transcription factor E2F1 (Homo sapiens) (Q01094 whole entry, looked up): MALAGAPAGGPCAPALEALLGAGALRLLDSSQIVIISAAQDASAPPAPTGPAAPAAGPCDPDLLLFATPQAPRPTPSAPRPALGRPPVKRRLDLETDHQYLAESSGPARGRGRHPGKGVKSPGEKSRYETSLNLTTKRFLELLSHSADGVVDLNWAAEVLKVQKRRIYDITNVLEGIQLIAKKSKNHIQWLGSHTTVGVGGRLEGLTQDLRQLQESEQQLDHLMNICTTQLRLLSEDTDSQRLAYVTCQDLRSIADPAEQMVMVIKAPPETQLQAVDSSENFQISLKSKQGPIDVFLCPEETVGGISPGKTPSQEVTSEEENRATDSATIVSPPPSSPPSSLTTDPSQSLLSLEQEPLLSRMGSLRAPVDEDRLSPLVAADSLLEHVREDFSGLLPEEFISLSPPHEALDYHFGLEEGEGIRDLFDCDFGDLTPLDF
In short: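 Fluorescent RT-PCR products, digested with HpaI for 2 h at 37 C, are separated by capillary electrophoresis. Source RNA comes from transfected HepG2 cultures treated for 24 h.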

[10] = ATG_E_Box_CIS: Attagene CIS-FACTORIAL HepG2 Assay for human Enhancer Box (E-box) (AID 2282936); conditions: HepG2 E-box cis-reporter transcription, actives raise or lower the signal
In short: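 Fluorescent reporter fragments separated by capillary electrophoresis gave the signal; mRNA came from HepG2 cells transfected with cis-element reporters and treated 24 h. Curves fitted bidirectionally relative to DMSO controls.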

[11] = ATG_M_61_CIS: Attagene CIS-FACTORIAL HepG2 Assay for M61 Transcription Factor (Internal Marker) (AID 2282937); conditions: HepG2 Attagene CIS-FACTORIAL M61 internal marker reporter; actives raise or lower the signal
In short: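 Human liver HepG2, transient MRTU transfection (cis promoter elements), 24 h compound. Total RNA → oligo(dT) RT → PCR → FAM label → HpaI → CE. Internal background marker; bidirectional fitting, DMSO = baseline.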

[12] = ATG_EGR_CIS: Attagene CIS-FACTORIAL HepG2 Assay for human Early Growth Response 1 (EGR1) (AID 2282938); conditions: HepG2 Attagene CIS-FACTORIAL EGR reporter mRNA; actives raise or lower the signal
In short: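 Transient transfection of human HepG2 with multiple cis-regulated reporter units, chemical exposure 24 h, total RNA isolated. Reverse transcription, PCR, fluorescent labelling and capillary electrophoresis quantify reporter transcripts; activity fitted bidirectionally against DMSO.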

[13] = ATG_ERE_CIS: Attagene CIS-FACTORIAL HepG2 Assay for Estrogen Response Element (ERE) (AID 2282940); conditions: HepG2 ERE cis-reporter, Attagene RNA transcript; actives raise or lower the signal
In short: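 Transient MRTU transfection of human HepG2; cis-element promoters; 24 h dosing; total RNA → RT (oligo dT) → PCR → 6-FAM primer extension → HpaI digest → CE fluorescence. Bidirectional fit, DMSO baseline.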

[14] = ATG_Ets_CIS: Attagene CIS-FACTORIAL HepG2 Assay for human Erythroblast Transformation Specific (ETS) (AID 2282941); conditions: HepG2 ETS cis-reporter transcription, actives raise or lower the signal
In short: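 Cis-regulated reporter mRNA induction in HepG2 (transient transfection), 24 h exposure, RT-PCR plus capillary electrophoresis detection; DMSO serves as negative control and baseline.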

[15] = molecular target: Hepatocyte nuclear factor 3-beta (Homo sapiens) (UniProt Q9Y261); assay: ATG_FoxA2_CIS: Attagene CIS-FACTORIAL HepG2 Assay for human Forkhead box A2 (FOXA2) (AID 2282942); conditions: HepG2 cis-reporter transcription factor activity, 24 h; actives raise or lower the signal
Chain of Hepatocyte nuclear factor 3-beta (Homo sapiens) (Q9Y261 whole entry, looked up): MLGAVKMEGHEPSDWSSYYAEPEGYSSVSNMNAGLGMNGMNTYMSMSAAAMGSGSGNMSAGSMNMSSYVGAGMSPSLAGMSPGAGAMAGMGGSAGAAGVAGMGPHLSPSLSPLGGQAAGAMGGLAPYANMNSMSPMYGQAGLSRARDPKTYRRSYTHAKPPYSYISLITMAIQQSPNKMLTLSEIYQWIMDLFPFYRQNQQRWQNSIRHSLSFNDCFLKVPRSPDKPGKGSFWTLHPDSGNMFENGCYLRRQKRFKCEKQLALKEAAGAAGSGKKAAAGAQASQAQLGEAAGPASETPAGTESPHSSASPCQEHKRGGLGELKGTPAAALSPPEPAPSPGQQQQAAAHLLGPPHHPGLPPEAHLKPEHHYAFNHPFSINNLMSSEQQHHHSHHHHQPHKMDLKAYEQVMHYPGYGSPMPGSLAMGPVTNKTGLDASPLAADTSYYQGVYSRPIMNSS
In short: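 Transient MRTU transfection of HepG2 liver cells; 24 h treatment; total RNA → oligo(dT) RT → PCR → FAM primer extension → HpaI cut → CE. Bidirectional fit vs DMSO.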

[16] = ATG_FoxO_CIS: Attagene CIS-FACTORIAL HepG2 Assay for human Forkhead box O (FoxO) (AID 2282943); conditions: HepG2 Attagene cis-reporter, FoxO element, mRNA; actives raise or lower the signal
In short: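 Human hepatoma HepG2 cells carry transiently introduced reporter transcription units controlled by cis promoter elements. Chemical treatment lasted 24 h, and mRNA signal was compared with DMSO.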

[17] = ATG_GATA_CIS: Attagene CIS-FACTORIAL HepG2 Assay for human GATA Binding Protein (AID 2282944); conditions: HepG2 GATA cis-element reporter, Attagene multiplex mRNA; actives raise or lower the signal
In short: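 Transient MRTU transfection, HepG2, 24 h compound exposure. Total RNA → oligo(dT) RT → PCR → 6-FAM primer extension → HpaI cut → CE. Bidirectional fit vs DMSO.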

[18] = ATG_GLI_CIS: Attagene CIS-FACTORIAL HepG2 Assay for human Zinc Finger Protein GLI1 (AID 2282945); conditions: HepG2, Attagene cis-factorial reporter mRNA, GLI element; actives raise or lower the signal
In short: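 Bidirectional curve fits relative to DMSO, using reporter mRNA levels from RT-PCR plus capillary electrophoresis. Cells were HepG2 transiently carrying cis-regulated reporter constructs, harvested 24 h after dosing.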

[19] = ATG_M_19_CIS: Attagene CIS-FACTORIAL HepG2 Assay for M19 Transcription Factor (Internal Marker) (AID 2282939); conditions: HepG2 Attagene CIS-FACTORIAL M19 internal marker reporter; actives raise or lower the signal
In short: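 Transfect HepG2 with MRTU reporter library → dose chemical, 24 h → isolate total RNA, reverse-transcribe with oligo(dT) → PCR, 6-FAM label, HpaI cut (2 h, 37 C) → capillary electrophoresis. Bidirectional fit vs DMSO.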

Measured: AC50

O=Cc1ccc(Cl)c([N+](=O)[O-])c1
inactive: [2] | [5] | [7] | [9] | [11] | [13] | [17]
active: [1] 129 µM | [3] 168 µM | [4] 48.4 µM | [6] 25.8 µM | [8] 131 µM | [10] 47.7 µM | [12] 129 µM | [14] 134 µM | [15] 145 µM | [16] 128 µM | [18] 165 µM

CC(=O)OCC=Cc1ccccc1
not listed: [13]
inactive: all other assays above

CCCCCC(=O)OCCc1ccccc1
not listed: [8] | [16]
inactive: all other assays above

CC1(C)[C@H](C(=O)OCc2cccc(Oc3ccccc3)c2)[C@@H]1C=C(Cl)Cl
not listed: [7] | [14]
inactive: all other assays above

CNCCO
not listed: [10] | [13]
inactive: all other assays above

Cc1cccc(C)c1C
not listed: [8] | [10] | [13] | [19]
inactive: all other assays above

O=C1CCc2ccccc2O1
not listed: [10]
inactive: all other assays above

CC1CCC2CC1C2(C)C (stereo unspecified)
not listed: [8] | [13] | [19]
inactive: all other assays above
